Laboratory results from PubChem BioAssay AID743279 (National Center for Advancing Translational Sciences (NCATS), 2014).
The whole screen tested about 360,000 compounds, of which about 17,000 (4.7%) were called active. Not shown: some 5% with an inconclusive outcome. The sample holds actives, similar compounds and a random draw of the others, so the mix is not that of the screen. No stated cut-off is given here; in the data, active means activity change below about -50%; inconclusive means mostly about -30% to -49%; inactive means weaker than that.

Assay: qHTS for Inhibitors of Inflammasome Signaling: IL-1-beta AlphaLISA Primary Screen
Conditions: THP-1 LPS/ATP IL-1B secretion, 16 h; at 57.5 µM, stronger effect = lower value
How it was run: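 Secreted IL-1B measured by AlphaLISA bead assay after 16 h compound exposure of THP-1 cells; compounds (final up to 57.5 uM) added 1 h before LPS (250 ng/mL) and ATP (1.25 mM) stimulation; lower signal means less secretion.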
On the % scale 0 is the no-effect control and ±100 the full control effect.

Activity change, inactive:
O=C(O)c1ccccc1-c1cccc2nncn12 -10.3%
O=C(Nc1cccc(Cc2ccccc2)c1)Nc1ccc2nc([C@@H]3O[C@H](CO)[C@@H](O)[C@H](O)[C@H]3O)[nH]c2c1 33.4%
Fc1ccc(Cn2nnnc2C(c2cccs2)N2CCCCCC2)cc1 (configuration not stated) -13.3%
CCOC(=O)C1CCN(C(=O)c2ccc3c(=O)n4nc(Nc5ccccc5CC)sc4nc3c2)CC1 -8.29%
COc1ccc(C(=O)c2oc3ccc(Br)cc3c2NC(C)=O)cc1 -26.9%
O=C(Cn1cc(-c2nnnn2-c2ccc(Cl)cc2)c(=O)c2ccccc21)c1ccccc1 33.2%
CNc1nc(Nc2ccc(C)c(Cl)c2)nc(N)c1[N+](=O)[O-] -21.8%
CCOc1ccc2nc(C(=O)N3CCCC(C)C3)sc2c1 (configuration not stated) -10.2%
Cc1ccc(-n2ncc3c(=O)n(-c4ccc(C)c(C)c4)c(-c4ccco4)nc32)cc1 -18.4%
O=S1(=O)CC(N2CCN(Cc3ccccc3F)CC2)CN1Cc1cn(Cc2ccccc2)nn1 (configuration not stated) 14%
CCC(CC)COC(=O)C1=C(C)NC(=O)NC1c1ccc([N+](=O)[O-])cc1 (configuration not stated) -2.87%
CCCCc1ccc(NC(=O)CN2C(=O)NC(Cc3ccccc3)C2=O)cc1 (configuration not stated) -1.39%
O=C(NCCCn1ccnc1)c1ccccc1F 8.56%
COc1ccc(CCCNC(=O)C2Cc3c(-c4cccc(C(N)=O)c4)ccnc3O2)cc1 (configuration not stated) 34.7%
COc1ccccc1NC1=NC(c2ccc(Cl)cc2)N=C(N)N1 (configuration not stated) -13.3%
O=c1[nH][nH]c2c1[C@H](c1ccc(Cl)cc1)O[C@H](CCc1ccccc1)C2 -5.73%
CC(C)(C)NCc1cc(Br)ccc1OC1CCCC1 -13.9%
CCOC(=O)C1=C(O)/C(=C/c2cc(C)n(-c3ccccc3)c2C)N=C1C -9.27%
CCc1nc(Nc2ccc(NC(C)=O)cc2)c2oc3ccccc3c2n1 -1.52%
Cc1ccc(NC(=O)C(C)OC(=O)C2CC3CCCC(C2)C3=O)cc1S(=O)(=O)N1CCOCC1 (configuration not stated) 21%
Cn1c(=O)[nH]c(=O)c2c1nc(N1CCN(CCO)CC1)n2CCSc1nc2ccccc2s1 10.2%
CCOC(=O)C1(CCOc2ccccc2)CCN(Cc2cc(OC)c(O)cc2Cl)CC1 -22.4%
CC(=O)N1CCN(CC(=O)Nc2ccc(SC(F)F)cc2)CC1 8.74%
COc1ccc(S(=O)(=O)N[C@@H]2C=C[C@@H](CC(=O)N3CCc4ccccc4C3)O[C@@H]2CO)cc1 12.3%
CC(=O)N1c2ccc(S(=O)(=O)N3CCCC(C(=O)NCc4ccc(Cl)cc4)C3)cc2CC1C (configuration not stated) -22.7%
Cc1ccc(OCC(=O)OC(C)CN(C)Cc2ccccc2)cc1 (configuration not stated) 11.3%
O=C(COC(=O)CN1C(=O)C2CCCCC2C1=O)Nc1ccc(F)c(F)c1F (configuration not stated) 4.41%
Cc1nc2ccccn2c(=O)c1NC(=O)c1ccc(Br)o1 9.2%
Cc1cccc(C)c1-n1nnnc1C1(C)CCC(=O)N1CCOc1ccccc1 (configuration not stated) 33.1%
O=C(COC(=O)/C=C/c1ccc(Cl)cc1)NC1CCS(=O)(=O)C1 (configuration not stated) 1.68%
COc1ccc(-c2cc(C(=O)NCCCN3CCCC3=O)c3ccccc3n2)cc1OC 0%
COCCCNC(=O)Cc1ccc(-n2c(C)nc3cccnc32)cc1 22.7%
CCN(C(=O)CN1C(=O)/C(=C/c2ccc(F)cc2)SC1=S)C1CCS(=O)(=O)C1 (configuration not stated) 0%
COc1ccccc1CNC(=O)CCCN1C(=O)NC2(CCCC2)C1=O 10.6%
Cc1cc(C)n(CC(=O)Nc2ccc([N+](=O)[O-])cc2)n1 15.4%
O=C(c1cccs1)N1C[C@H](n2cc(C3CC3)nn2)[C@@H](O)C[C@@H]1c1ccccc1 0.261%
Cc1cc(C)n2c(NCc3ccccc3)c(CC(C)C)nc2n1 19.1%
COC(=O)c1ccc(NCC(=O)c2ccccc2)cc1 -20.4%
CNc1cncc(-c2ccc(NS(C)(=O)=O)cc2)n1 6.32%
CC(C)c1cccc(-c2csc(C(O)c3ccccc3)n2)c1 (configuration not stated) 43.6%
Cc1ccc(-c2csc(NC(=O)Cn3[nH]c(=O)c4ccccc4c3=O)n2)cc1 10.3%
O=C1CCCC2=C1C(c1ccccc1)n1c(s/c(=C/c3cccc(F)c3)c1=O)=N2 (configuration not stated) 2.6%
CC1(C(=O)Nc2cccc3c2CCCC3)CCN1C(=O)C1(c2ccccc2)CC1 (configuration not stated) 2.24%
CC(C)C(NC(=O)OCc1ccccc1)C(=O)OCC(=O)N1C(C)CCCC1C (configuration not stated) -2.86%
Nc1cc(=O)c2[nH]cnc2[nH]1 17.6%
Cn1ccc(=Nc2ccc(NC(=O)c3ccc(N=c4ccn(C)c5ccc([N+](=O)[O-])cc45)cc3)cc2)cc1 -20.4%
NS(=O)(=O)c1ccc(CCNC(=S)Nc2ccc(S(N)(=O)=O)cc2)cc1 -3.65%
O=C(COC(=O)Cc1ccc(Cl)cc1Cl)NCc1ccco1 0.688%
O=C(COC(=O)c1ccccc1)c1ccc2c(c1)OCCO2 -8.63%
OCCN1CCN(c2ncnc3c2ncn3[C@H]2CN(Cc3ccco3)C[C@@H](CO)O2)CC1 10%
COC(=O)C[C@@H]1C=C[C@@H](NC(=O)c2ccc3c(c2)OCO3)[C@@H](CO)O1 7.5%
Cc1cccn2c(=O)c3cc(C(=O)NC4CCCCC4)sc3nc12 -16.1%
O=C(CC[C@H]1O[C@@H](n2ccc(=O)[nH]c2=O)[C@H](O)[C@@H]1O)N[C@H](Cc1ccccc1)C(=O)NCCCN1CCCC1=O 15.8%
O=C(Cc1ccc(S(=O)(=O)N2CCOCC2)s1)NCCOc1ccccc1F 6.24%
CCCCCCCCN1C(=O)[C@H](CC(=O)NCC23CC4CC(CC(C4)C2)C3)C[C@@]2(C(=O)OC)CCCCC=C12 -29.6%
CCOc1ccc(N(CC(=O)NCC2CCCO2)S(=O)(=O)c2ccc(C)cc2)cc1 (configuration not stated) 7.07%
NC(CSC(c1ccccc1)(c1ccccc1)c1ccc(-c2ccccc2)cc1)C(=O)O (configuration not stated) 1.83%
O=c1c2c(nc3n1CCCCC3)sc1c(O)cccc12 24.7%
CC(O)(c1cccc(F)c1)c1nc(-c2ccc3c(c2)OCO3)cs1 (configuration not stated) 16%
CCN(CC)CCCNC(=O)Cn1cnc2sc(C)c(S(=O)(=O)N3CCN(c4ncccn4)CC3)c2c1=O 18.1%
COc1cc2c(=O)n(C)c3ccccc3c2cc1OC -24.4%
COc1ccc(C(C(=O)Nc2c(C)cccc2C)N2CCN(c3ccc(C)cc3)CC2)cc1 (configuration not stated) -9.64%
CCc1ccc(C(=O)N2CCN(S(=O)(=O)c3sc(C(=O)O)c(C)c3C(=O)O)CC2)cc1 20.6%
Clc1ncn(CCOc2ccccc2)c1Cl -9.73%
COCCCn1c(=O)/c(=C/c2ccccc2OC(C)C)s/c1=C(\C#N)C(=O)Nc1ccc(C(=O)O)cc1 -11.6%
CCOC(=O)C1=CC[C@@H](c2ccncc2)N(S(=O)(=O)c2ccc(C)cc2)C1 57.8%
CCOc1ccc(Cl)cc1-c1cc(C(=O)NCc2cccs2)[nH]n1 -22.8%
Cc1ccc(C)c(NC(CC(=O)c2ccccc2)C(=O)OCC(=O)c2cccs2)c1 (configuration not stated) 7.47%
CCc1nnc(NC(=O)c2cc(S(=O)(=O)N3CCN(CC)CC3)ccc2Cl)s1 18.8%
CCCCCC(=O)N1C[C@H](O)[C@@H](n2cc(COC(=O)c3ccccc3)nn2)C[C@@H]1c1ccc(C)cc1 -14.9%
CCC(C)N(C(=O)CSc1nnnn1-c1ccccc1OC)C1CCS(=O)(=O)C1 (configuration not stated) -14.9%
Cc1ccccc1NC(=O)CSc1nc2ccc(Nc3nc(N4CCOCC4)nc(N4CCOCC4)n3)cc2s1 0%
Cc1nn(-c2ccccn2)c2c1C(c1ccncc1)C1=C(CC(C)(C)CC1=O)N2 (configuration not stated) -7.64%
C/C(=N\Nc1ccccc1)c1cccs1 40.5%
CN=C1SC(C(=O)O)CC(=O)N1C (configuration not stated) 0.415%

Activity change, active:
COc1ccc(Cc2nnc(NC(=O)c3ccc(OC)cc3OC)s2)cc1 -81.7%
CCOC(=O)C1Cn2c(nc3c(c2=O)C(C)(CC)Cc2ccccc2-3)S1 (configuration not stated) -60.4%
O=S(=O)(Nc1ccc(O)c2ccccc12)c1ccc(OC(F)(F)F)cc1 -70.3%
COc1ccc(C(=O)/C=C/c2cccnc2)c(OC)c1 -96.6%
Oc1cc2c(cc1O)CN(C(=S)NCCc1ccc(Cl)cc1)CCC2 -66.9%
O=C1N=C(N2CCc3ccccc3C2)S/C1=C\c1ccc(O)cc1 -63.2%
Cc1ccc(C(=O)C[n+]2cc(-c3ccccc3)n3c2CCCCC3)cc1 -83.1%
O=C(NCc1nnc(SCC(=O)N2CCC(Cc3ccccc3)CC2)o1)c1ccco1 -92.1%
COc1cccc2sc(N(CCCN(C)C)C(=O)C(c3ccccc3)c3ccccc3)nc12 -104%
Cc1ccccc1C(CC(=O)c1cccs1)C(C#N)C#N (configuration not stated) -107%
CC(=O)c1c(N2CCN(c3ccc(F)cc3)CC2)nc(=S)n(-c2ccccc2)c1C -79.7%
O=C(CCCN1CCc2[nH]c3ccc(F)cc3c2C1)c1ccc(F)cc1 -79.8%
CCCCC(=O)N(C)c1c(CC)nc2c(OCc3ccc(Cl)cc3Cl)cccn12 -54%
O=C(OC12CC3CC(CC(C3)C1)C2)c1ccc(NCc2cc(O)ccc2O)cc1 -102%
COc1ccc2c(c1)c(=Cc1ccc(N(C)C)cc1)c1cc(-c3ccccc3)[n+](C)n12 -118%
CC(C)(C)c1cc(P(=O)(c2ccccc2)c2ccccc2)ccc1O -66.1%
COc1cccc(CC(=O)Nc2nc(-c3ccc(OC)c(OC)c3)cs2)c1 -50.3%
